The text below walks through data of PubChem BioAssay (NCATS).

Several values for one entry are separate records, joined by “and”; a condition that tells them apart may be missing. Identical values can stand only once. Results filed as inconclusive are left out. Some structures have more than one record in an assay (separate samples or runs), and their calls can disagree. Values without a mark were called inactive. Calls come from the whole dose curve; as a rule, active = well fitted inhibition curve with a large enough effect; inconclusive = small, poorly fitted or top-dose-only effect; inactive = flat fitted curve, though single readings scatter. Where a SMILES comes first, the peptide text is derived from it. Bridges are numbered along the chain shown (N, C = ends). [ ]: non-standard residue; d: D form. Orn = NCCC[C@H](N)C(=O)O; Mpa = O=C(O)CCS
% is set by controls: 0 for no effect and ±100 for the full control effect.

The nature of one assay: Drug repurposing screens with cells derived from glioblastoma tumor samples (AID 1345199). Note: nearly all actives have a fitted effect of over 40% in size. As to conditions: GBM patient neurospheres viability, ATP luminescence, 48 h; at 45.9 µM (top of the series); tumour line D. Put shortly: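 Primary testing used CD133+ neurospheres from four GBM patients, seven concentrations, 48 h exposure and ATP-based viability; confirmation added three slower-growing patient lines.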
In the case of `N[C@@H](C(=O)N[C@H]1C(=O)N2C(C(=O)O)=C(Cl)CC[C@H]12)c1ccccc1`, the activity, negative = cell killing was -6.14%.

For the molecule `O.O=C([O-])CC([S-])C(=O)[O-].[Au+].[Na+].[Na+]` (stereo not given), the activity, negative = cell killing was 2.25%.

In the case of `O=C(Cn1cnnn1)N[C@@H]1C(=O)N2C(C(=O)O)=C(CSc3nncs3)CS[C@H]12`, the activity, negative = cell killing was -5.02% and -0.39%.

Regarding `Cc1cc(Nc2ccccc2C(=O)O)ccc1Cl`, the activity, negative = cell killing was -31.8%.

As for `OCC(O)COc1ccc(Cl)cc1` (stereo not given), the activity, negative = cell killing was -2.58%.

On to `O=C1O[C@@H]2[C@@H](O)[C@H](O)O[C@@H]2[C@H]1O`, for which the activity, negative = cell killing is -1.84%.

As for `NCCC[C@H](N)C(=O)O`, the activity, negative = cell killing was -10.6%.

In the case of `CS(=O)(=O)OCCCNCCCOS(C)(=O)=O`, the activity, negative = cell killing is -25.4%.

`CCOC(=O)COc1ccc2c(C)c(CCN(CC)CC)c(=O)oc2c1`: the activity, negative = cell killing is 5.03%.

On to `C/C(=C(\CCOC(=O)c1ccccc1)SS/C(CCOC(=O)c1ccccc1)=C(/C)N(C=O)Cc1cnc(C)nc1N)N(C=O)Cc1cnc(C)nc1N`, for which the activity, negative = cell killing was -28%.

As to `CCC(=O)Oc1ccc2c(c1)CC[C@@H]1[C@@H]2CC[C@]2(C)[C@@H](OC(=O)CC)CC[C@@H]12`, the activity, negative = cell killing is -16.9%.

On to `Nc1ncnc(Nc2ccc(Cl)cc2)n1`, for which the activity, negative = cell killing was -28%.

As to `O=P(O)(O)OC(Cn1cncn1)(Cn1cncn1)c1ccc(F)cc1F`, the activity, negative = cell killing was -9.38%.

With `NCCC(=O)[N-][C@@H](Cc1cnc[nH]1)C(=O)O.[Zn]`, the activity, negative = cell killing was -14.7%.

As for `CN(C(=O)CO)c1c(I)c(C(=O)NCC(O)CO)c(I)c(C(=O)NCC(O)CO)c1I` (stereo not given), the activity, negative = cell killing is -10.4%.

With `CCC(C)(C)OC(=O)N[C@@H](Cc1c[nH]c2ccccc12)C(=O)N[C@@H](CCSC)C(=O)N[C@@H](CC(=O)O)C(=O)N[C@@H](Cc1ccccc1)C(N)=O`, the activity, negative = cell killing is -10.3%.

As to `O=C(O)c1cc2ccccc2c(Cc2c(O)c(C(=O)O)cc3ccccc23)c1O`, the activity, negative = cell killing is -18.5%.

In the case of `CCOc1ccc(C[C@H]2NC(=O)CCSSC[C@@H](C(=O)N3CCC[C@H]3C(=O)N[C@@H](CCCN)C(=O)NCC(N)=O)NC(=O)[C@H](CC(N)=O)NC(=O)[C@H]([C@@H](C)O)NC(=O)[C@H]([C@@H](C)CC)NC2=O)cc1` ([Mpa][dY](Et)ITNCP[Orn]G-NH2; disulfide 1-6), the activity, negative = cell killing was -4.59%.

For the molecule `c1cnc2cc3c(cc2n1)[C@@H]1CNC[C@H]3C1`, the activity, negative = cell killing is -17.8%.

Consider `O=S(=O)(O)Oc1ccc(C(c2ccc(OS(=O)(=O)O)cc2)c2ccccn2)cc1`, for which the activity, negative = cell killing was -9.15%.

Take `CO[C@H]1[C@@H](O)[C@H](N)[C@@H](O[C@H]2O[C@H]([C@H](C)N)CC[C@H]2N)[C@H](O)[C@@H]1N(C)C(=O)CN`: the activity, negative = cell killing is -4.2%.

Consider `CCCCOC(=O)C(=O)Nc1cccc(-c2nn[nH]n2)c1`, for which the activity, negative = cell killing is 2.48%.

Take `CC(=O)[C@@]1(O)CC[C@H]2[C@@H]3C=C(Cl)C4=CC(=O)CC[C@]4(C)[C@H]3CC[C@@]21C`: the activity, negative = cell killing was -22.6%.

Regarding `CC1(C)S[C@@H]2[C@H](NC(=O)[C@H](N)c3ccccc3)C(=O)N2[C@H]1C(=O)OCOC(=O)[C@@H]1N2C(=O)C[C@H]2S(=O)(=O)C1(C)C`, the activity, negative = cell killing was -14.9%.

With `COc1ccc(CNCC(O)COc2ccc3[nH]c(=O)ccc3c2)cc1OC` (stereo not given), the activity, negative = cell killing was -26.6%.

Take `NC(=O)C[C@@H](N)C(=O)O`: the activity, negative = cell killing is -4.07%.

As to `O=C(O)[C@@H](O)[C@H](O)[C@H](O)[C@@H](O)C(=O)O` (tested in a mixture with another compound), the activity, negative = cell killing is -10.8%.

In the case of `CC(C(=O)O)c1ccc(C2CCCCC2)c2ccccc12` (stereo not given), the activity, negative = cell killing is -15.4%.

`CO[C@@H]1[C@@H](O[C@@H]2O[C@H](C)[C@@H](O[C@H]3C[C@@](C)(O)[C@@H](OC(=O)CC(C)C)[C@H](C)O3)[C@H](N(C)C)[C@H]2O)[C@@H](CC=O)C[C@@H](C)[C@@H](O)/C=C/C=C/C[C@@H](C)OC(=O)C[C@H]1O`: the activity, negative = cell killing was -21.1%.

As for `NCCCC[C@H](NC(=O)[C@@H]1CCCN1C(=O)[C@@H]1CSSC[C@H](NC(=O)CNC(=O)CNC(=O)CN)C(=O)N[C@@H](Cc2ccc(O)cc2)C(=O)N[C@@H](Cc2ccccc2)C(=O)N[C@@H](CCC(N)=O)C(=O)N[C@@H](CC(N)=O)C(=O)N1)C(=O)NCC(N)=O` (H-GGGCYFQNCPKG-NH2; disulfide 4-9), the activity, negative = cell killing is 3.33%.

With `CCCN(CC)C(CC)C(=O)Nc1c(C)cccc1C` (stereo not given), the activity, negative = cell killing is -11.8%.

For `CC(=O)OC[C@H]1O[C@@H](O[C@H]2[C@H](O)[C@@H](OC(=O)c3ccccc3C(=O)O)[C@H](O)O[C@@H]2COC(C)=O)[C@H](O)[C@@H](OC(=O)c2ccccc2C(=O)O)[C@@H]1O`, the activity, negative = cell killing was -4.26%.

Still in this assay, the particulars now being: GBM patient neurospheres viability, ATP luminescence, 48 h; at 46 µM (top of the series); tumour line A.
Consider `O=C(Cn1cnnn1)N[C@@H]1C(=O)N2C(C(=O)O)=C(CSc3nncs3)CS[C@H]12`, for which the activity, negative = cell killing was -29.3%.

On to `OCC(O)COc1ccc(Cl)cc1` (stereo not given), for which the activity, negative = cell killing is -5.56%.

Consider `O=C1O[C@@H]2[C@@H](O)[C@H](O)O[C@@H]2[C@H]1O`, for which the activity, negative = cell killing was -28.6%.

On to `O=C(O)c1cc2ccccc2c(Cc2c(O)c(C(=O)O)cc3ccccc23)c1O`, for which the activity, negative = cell killing is -27.5%.

On to `O=S(=O)(O)Oc1ccc(C(c2ccc(OS(=O)(=O)O)cc2)c2ccccn2)cc1`, for which the activity, negative = cell killing is 21.1%.

For `NC(=O)C[C@@H](N)C(=O)O`, the activity, negative = cell killing was 26.7%.

As for `NCCCC[C@H](NC(=O)[C@@H]1CCCN1C(=O)[C@@H]1CSSC[C@H](NC(=O)CNC(=O)CNC(=O)CN)C(=O)N[C@@H](Cc2ccc(O)cc2)C(=O)N[C@@H](Cc2ccccc2)C(=O)N[C@@H](CCC(N)=O)C(=O)N[C@@H](CC(N)=O)C(=O)N1)C(=O)NCC(N)=O` (H-GGGCYFQNCPKG-NH2; disulfide 4-9), the activity, negative = cell killing was -28%.

Take `CCCN(CC)C(CC)C(=O)Nc1c(C)cccc1C` (stereo not given): the activity, negative = cell killing was -28.6%.
